# Compound activity deposited in PubChem BioAssay by The Scripps Research Institute Molecular Screening Center.
# S1P3 antag – S1P3 receptor antagonists, primary screen, cell-based. CHO S1P3 NFAT-BLA reporter, FRET fluorescence, antagonist mode. Sphingosine 1-phosphate receptor 3 (Homo sapiens), Q99500. 170,000 compounds, 0.27% hits. inhibition, % at 4.98 µM;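 active = inhibition above the plate cutoff, the mean inhibition of test wells on that plate plus 3 SD, cut at about 28% in these data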;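 note: cells challenged with S1P at its EC80 of 0.8 µM; blue over green emission ratio from cleaved BLA substrate after 4 h stimulation; 0% = S1P-stimulated wells and 100% = unstimulated DMSO-only wells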
# S1P4 antag – S1P4 receptor antagonists, primary screen, cell-based. Sphingosine 1-phosphate receptor 4 (Homo sapiens), O95977. 220,000 compounds, 0.26% hits. inhibition, % at 4.98 µM. S1P4-expressing cells, antagonist mode, reporter read-out; in the data active = inhibition above about 29%;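 note: 0% = wells stimulated with agonist and 100% = vehicle wells without agonist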
# Target sequence (O95977 whole entry, looked up): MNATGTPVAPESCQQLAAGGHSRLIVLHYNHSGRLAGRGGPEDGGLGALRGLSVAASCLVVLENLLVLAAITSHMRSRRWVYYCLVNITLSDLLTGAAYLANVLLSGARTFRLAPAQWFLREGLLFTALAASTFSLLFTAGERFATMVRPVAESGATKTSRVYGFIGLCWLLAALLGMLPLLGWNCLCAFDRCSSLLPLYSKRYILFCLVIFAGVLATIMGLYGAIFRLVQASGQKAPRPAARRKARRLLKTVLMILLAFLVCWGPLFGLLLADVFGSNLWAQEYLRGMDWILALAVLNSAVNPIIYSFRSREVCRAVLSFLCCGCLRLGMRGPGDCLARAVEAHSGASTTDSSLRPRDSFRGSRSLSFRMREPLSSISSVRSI
# GALR2 blocker – GALR2 antagonists in receptor-expressing cells, primary screen; Galanin receptor type 2 (Homo sapiens), O43603; inhibition, % at 4 µM; 140,000 compounds, 0.39% hits; AID 828, 2007; antagonist mode; in the data active = inhibition above about 27%;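 note: cells stimulated with galanin 1-16 at roughly its EC80; 0% = agonist challenge control and 100% = basal control without agonist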
# GALR2 agonist – GALR2 receptor agonists, primary screen, cell-based; Galanin receptor type 2 (Homo sapiens), O43603; 140,000 compounds, 0.48% hits; activation, % (no concentration beside the values); AID 803, 2007; GALR2-expressing cells, agonist activation read-out; in the data active = activation above about 5%, passing the limit was not always enough;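 note: 0% = vehicle buffer wells and 100% = reference agonist at full effect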
# S1P4 agonist – S1P4 receptor agonists, primary screen, cell-based; S1P4-expressing cell line, agonist reporter assay; 220,000 compounds, 0.35% hits; activation, % at 4.98 µM; in the data active = activation above about 11%;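 note: 0% = DMSO vehicle and 100% = reference agonist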
# Numbers without * were called inactive; / = no result shown; ! = a repeat was not active. An excerpt weighted towards active compounds, which were near 1.3% of everything screened.
SMILES,S1P3 antag,S1P4 antag,GALR2 blocker,GALR2 agonist,S1P4 agonist
COc1ccccc1CC(Cc1nc2ccccc2[nH]1)c1nc2ccccc2[nH]1 (stereo not drawn),-2,-6,/,/,0
O=C(Cn1cc(C(F)(F)F)ccc1=O)N/N=C/c1cccc(Cl)c1,-14,6,6,-2,-1
O=c1[nH]cnc2c1ncn2[C@@H]1O[C@H](CO)[C@@H](O)[C@H]1O,-4,-12,-3,-1,24*
Nc1nonc1-c1nc2ccccc2n1Cc1ccc(F)cc1Cl,78*,-13,10,-2,-1
CN1CCN(S(=O)(=O)c2ccc(NC(=S)NC(=O)c3ccc(Cl)cc3)cc2)CC1,/,-3,-2,-1,13*
CCOC(=O)c1ccc(N2C(=O)CC(N3CCC(O)(c4ccc(Cl)cc4)CC3)C2=O)cc1 (stereo not drawn),-3,-9,13,0,2
COC(=O)NCC(c1cccnc1)N1CCN(c2ccccc2F)CC1 (stereo not drawn),102*,-10,4,0,1
COc1cc(C2c3c(oc4ccc(C)cc4c3=O)C(=O)N2c2cc(C)ccn2)cc(OC)c1OC (stereo not drawn),99*,/,/,/,/
O=C(N/N=C/c1cn(Cc2ccccc2)c2ccccc12)c1cccnc1,28*,-17,17,-1,-2
COc1ccc(N(CC(=O)Nc2cc(Cl)ccc2OC)S(=O)(=O)c2c(C)noc2C)cc1,17,0,11,-1,0
CCC(CC)C(=O)OCC(=O)Nc1cc(OC)c([N+](=O)[O-])cc1C,6,-8,-25,0,0
Cc1cc(OC(=O)c2ccccc2)n(CCC#N)n1,102*,-1,2,-2,0
Cc1ccc(/C=N/NC(=O)c2ccco2)s1,/,-6,2,-3,-1
CCOC(=O)c1nc(S(C)(=O)=O)ncc1Cl,15,16,36*,-2,0
COc1ccc(C2=CC(c3ccc(Cl)cc3)n3cnnc3N2)cc1OC (stereo not drawn),/,11,38*,-2,-1
CC1CN(S(=O)(=O)c2ccc(C(=O)Nc3nnc(-c4ccc5c(c4)CCCC5)o3)cc2)CC(C)O1 (stereo not drawn),84*,-17,0,-1,-1
COc1ccccc1N1CCN(C(=O)CCCCCn2c(=O)[nH]c3ccsc3c2=O)CC1,4,2,/,/,2
CNc1nc(OCC(F)(F)F)nc(N2CCOCC2)n1,/,-5,-5,-1,0
COc1ccc(N2CSC3=C(C#N)C(c4cccc(OC)c4OC)CC(=O)N3C2)cc1 (stereo not drawn),99*,-13,1,-1,-2
CCOC(=O)CC1(c2ccccc2)CCOC(C)(C)C1 (stereo not drawn),/,-15,-2,-1,5
Cc1noc(C)c1C(=O)Nc1nnc(-c2ccccc2)s1,-6,102*,-6,0,-1
Cc1ccc2nc3cc([N+](=O)[O-])cc([N+](=O)[O-])c3cc2c1,-5,29*,/,/,0
NNC(=O)CCN(Cc1ccco1)S(=O)(=O)c1ccc(Cl)cc1,-9,-13,/,/,0
Cc1ccc(C(=O)Nc2cccc(C(=O)NCc3ccco3)c2)cc1,67*,8,15,-3,1
O=c1c(-c2nc3ccccc3s2)cccn1Cc1ccc(Cl)cc1,/,-12,-4,68*,0
SMILES,S1P3 antag,S1P4 antag,GALR2 blocker,GALR2 agonist,S1P4 agonist
CCOC(=O)N/N=C/c1ccccc1F,/,-2,-3,-2,-3
COc1cc(Cc2cnc(N)nc2N)cc(OC)c1OC,-17,12,0,-2,18*!
Cc1cccc(NC(=O)COC(=O)c2ccc3c(c2)OCO3)c1C,-13,-22,/,/,2
Cc1nc2cc(NC(=O)N(C)c3ccc4ccccc4c3)ccc2o1,-1,-2,-35,5.0*,-1
CCOC(=O)N1CCC(NC(=O)c2cc(S(=O)(=O)N(CC)CC)ccc2F)CC1,/,9,-1,-2,-4
O=[N+]([O-])c1ccc(-c2nnc(CSc3nc(-c4ccccc4)nc4ccc(F)cc34)o2)cc1,/,-7,3,-1,1
O=C(COc1ccc(S(=O)(=O)N2CCCCC2)cc1)NCC1CCCO1 (stereo not drawn),-3,2,/,/,1
O=C(NNC(=O)c1ccc(SCC2CCCO2)c([N+](=O)[O-])c1)c1ccc(F)cc1 (stereo not drawn),/,-8,-5,1,0
CCOC(=O)c1cc2c(=O)n3ccccc3nc2n(CCOC)c1=NC(=O)c1c(-c2c(F)cccc2Cl)noc1C,-3,-12,/,/,3
Cc1cc(NC(=O)CCC(=O)N(CC(=O)NC2CCCC2)Cc2ccc(F)cc2)no1,63*,-7,4,-3,0
CN(C)c1ccc(-c2nn3c(-c4ccccc4Cl)nnc3s2)cc1,20,-10,-11,5,2
COc1ccc(-n2nc(C(=O)NCc3ccco3)c3c4ccccc4n(C)c3c2=O)cc1,5,1,12,-1,3
CC(C)C1CC(O)(C2(O)CCCCC2)ON1 (stereo not drawn),-3,-15,16,-3,1
O=C(Nc1ccc(N2CCCC2)c(Cl)c1)c1ccc([N+](=O)[O-])o1,-1,90*,/,/,-2
Fc1c(F)c(F)c(N=Cc2ccc3ncccc3c2)c(F)c1F,5,-11,-2,0,-1
COc1cccc(Nc2nc3ccccc3nc2-n2nc(C)cc2C)c1,/,-2,-1,23*,3
Cc1ccc(-c2oc3ccccc3c(=O)c2O)cc1,-23,-19,20,0,0
Cc1onc(-c2c(F)cccc2Cl)c1C(=O)NC(=S)NCc1cccnc1,6,-7,-2,-1,4
Cc1nn(CCc2nn[nH]n2)c2nc(-c3ccc(C4CCCCC4)cc3)cc(C(F)(F)F)c12,-1,-22,/,/,1
Cc1ccc(C)n1-n1cnc2sc(-c3ccccc3)cc2c1=O,20,-6,3,-1,1
COCCn1c(=NC(=O)/C=C/c2ccccc2Cl)sc2cc(NC(C)=O)ccc21,4,-35,-6,6.0*,0
Cc1ccc(/C=C/C(=O)Nc2sc3c(c2C#N)CCCC3)o1,-9,-12,1,5.7*,1
COc1ccc(C2CC(c3cccs3)=NN2C(=S)Nc2ccccc2)cc1OC (stereo not drawn),1,-5,6,-2,2
Nc1c(C(=O)NCc2ccc3c(c2)OCO3)c2nc3ccccc3nc2n1CCCN1CCOCC1,-39,2,-15,32*,8
COc1cccc(C2/C(=C(\O)c3ccc4c(c3)OCCO4)C(=O)C(=O)N2CCCN(C)C)c1OC (stereo not drawn),/,-7,-10,-1,38*
Cc1c(C(=O)N/N=C/c2ccc(N(C)C)cc2)[nH]c2ccc(Cl)cc12,-7,3,4,6.4*,0
CC(C)CN(CC(C)C)c1nc(N)c(C#N)c(CC#N)c1C#N,94*,9,-3,6.3*,1
CC(C)(C)C1=NN=C2c3ccccc3C(=O)C21 (stereo not drawn),4,-3,/,/,0
